Measured values: PubChem BioAssay (NCATS)
Results filed as inconclusive are left out. Active and inactive are the calls of the source. Unless noted, calls follow the shape of the dose curve; as a rule, active = well fitted inhibition curve with a large enough effect; inconclusive = small, poorly fitted or top-dose-only effect; inactive = no such curve, though single readings can be large or run the other way.

System: not listed separately
Assay: Natriuretic polypeptide receptor (hNpr1) antagonism - Pilot counterscreen GloSensor control cell line (AID 1347045; calls by dose curve; also: % is scaled to controls: 0 for no effect and ±100 for the full control effect)
Conditions: HEK293 cGMP GloSensor cells, SNP-stimulated luminescence, 20 min; series mostly up to 38.3 µM; activity change, negative = inhibition: at the top concentration
In short: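 HEK293 cells carrying the GloSensor cGMP sensor (GIP/pGS-40F) were loaded with 2% GloSensor reagent for 2 h, exposed to compounds for 30 min, and then stimulated with 50 uM sodium nitroprusside for 20 min at room temperature.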

SMILES | activity change, negative = inhibition
O=c1[nH]c(=O)n([C@H]2C[C@@H](O)[C@@H](CO)O2)cc1C=CBr | -13.2% (inactive)
COc1ccc2cc([S+]([O-])Cc3ncc(C)c(OC)c3C)nc2c1 | 11.6% (inactive)
CN[C@H](CC(C)C)C(=O)N[C@H]1C(=O)N[C@@H](CC(N)=O)C(=O)N[C@@H]2C(=O)N[C@H]3C(=O)N[C@H](C(=O)N[C@H](C(=O)O)c4cc(O)cc(O)c4-c4cc3ccc4O)[C@H](O)c3ccc(c(Cl)c3)Oc3cc2cc(c3O[C@@H]2O[C@H](CO)[C@@H](O)[C@H](O)[C@@H]2O[C@H]2C[C@](C)(N)[C@H](O)[C@H](C)O2)Oc2ccc(cc2Cl)[C@H]1O | -2.1% (inactive)

Target: Atrial natriuretic peptide receptor 1 (Homo sapiens) (UniProt P16066)
Sequence (P16066 whole entry, looked up): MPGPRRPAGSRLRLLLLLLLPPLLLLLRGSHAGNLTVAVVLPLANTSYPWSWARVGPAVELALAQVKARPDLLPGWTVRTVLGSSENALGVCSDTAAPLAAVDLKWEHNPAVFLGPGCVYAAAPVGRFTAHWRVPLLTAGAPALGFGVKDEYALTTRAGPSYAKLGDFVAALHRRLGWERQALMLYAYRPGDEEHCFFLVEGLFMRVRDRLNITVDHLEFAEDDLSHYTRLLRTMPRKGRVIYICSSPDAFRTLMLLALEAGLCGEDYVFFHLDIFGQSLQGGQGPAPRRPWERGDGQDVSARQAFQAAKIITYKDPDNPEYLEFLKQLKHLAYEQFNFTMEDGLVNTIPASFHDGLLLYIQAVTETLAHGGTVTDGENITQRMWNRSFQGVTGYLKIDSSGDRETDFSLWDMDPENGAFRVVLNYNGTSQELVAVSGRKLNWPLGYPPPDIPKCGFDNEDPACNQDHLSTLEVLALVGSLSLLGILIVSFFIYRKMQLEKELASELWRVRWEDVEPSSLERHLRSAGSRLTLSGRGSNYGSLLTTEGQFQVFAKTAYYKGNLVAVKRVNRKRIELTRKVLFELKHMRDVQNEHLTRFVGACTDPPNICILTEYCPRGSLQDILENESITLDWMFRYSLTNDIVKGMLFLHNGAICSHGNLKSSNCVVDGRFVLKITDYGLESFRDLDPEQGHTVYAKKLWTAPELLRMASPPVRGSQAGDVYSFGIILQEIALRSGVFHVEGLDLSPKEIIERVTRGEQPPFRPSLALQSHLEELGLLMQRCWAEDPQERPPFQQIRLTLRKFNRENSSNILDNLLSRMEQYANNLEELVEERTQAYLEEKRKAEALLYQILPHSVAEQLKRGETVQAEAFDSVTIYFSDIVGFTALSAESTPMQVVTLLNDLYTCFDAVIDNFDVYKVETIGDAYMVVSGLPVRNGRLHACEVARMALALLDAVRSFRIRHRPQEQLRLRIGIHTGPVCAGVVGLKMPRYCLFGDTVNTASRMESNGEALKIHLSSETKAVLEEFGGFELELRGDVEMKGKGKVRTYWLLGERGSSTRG
Assay: Natriuretic polypeptide receptor (hNpr1) antagonism - Pilot screen (AID 1347049; calls by dose curve;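 also: agonist-evoked cGMP luminescence read 20 min after hNppA addition; % is scaled to controls: 0 for no effect and ±100 for the full control effect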)
Conditions: hNpr1 cells, antagonist mode cGMP read-out; series mostly up to 57.5 µM; activity change, negative = inhibition: at the top concentration
In short: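 HEK293 cells co-expressing hNpr1 and the GloSensor pGS-40F cGMP luciferase sensor were preloaded with 2% GloSensor reagent for 2 h. Compounds were added for 30 min at room temperature, then cells were stimulated with 0.1 nM hNppA for 20 min before luminescence readout.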

SMILES | activity change, negative = inhibition
O=c1[nH]c(=O)n([C@H]2C[C@@H](O)[C@@H](CO)O2)cc1C=CBr | 8.71% (inactive)
COc1ccc2cc([S+]([O-])Cc3ncc(C)c(OC)c3C)nc2c1 | -0.963% (inactive)
CN[C@H](CC(C)C)C(=O)N[C@H]1C(=O)N[C@@H](CC(N)=O)C(=O)N[C@@H]2C(=O)N[C@H]3C(=O)N[C@H](C(=O)N[C@H](C(=O)O)c4cc(O)cc(O)c4-c4cc3ccc4O)[C@H](O)c3ccc(c(Cl)c3)Oc3cc2cc(c3O[C@@H]2O[C@H](CO)[C@@H](O)[C@H](O)[C@@H]2O[C@H]2C[C@](C)(N)[C@H](O)[C@H](C)O2)Oc2ccc(cc2Cl)[C@H]1O | 0.765% (inactive)

Target: Atrial natriuretic peptide receptor 2 (Homo sapiens) (UniProt P20594)
Sequence (P20594 whole entry, looked up): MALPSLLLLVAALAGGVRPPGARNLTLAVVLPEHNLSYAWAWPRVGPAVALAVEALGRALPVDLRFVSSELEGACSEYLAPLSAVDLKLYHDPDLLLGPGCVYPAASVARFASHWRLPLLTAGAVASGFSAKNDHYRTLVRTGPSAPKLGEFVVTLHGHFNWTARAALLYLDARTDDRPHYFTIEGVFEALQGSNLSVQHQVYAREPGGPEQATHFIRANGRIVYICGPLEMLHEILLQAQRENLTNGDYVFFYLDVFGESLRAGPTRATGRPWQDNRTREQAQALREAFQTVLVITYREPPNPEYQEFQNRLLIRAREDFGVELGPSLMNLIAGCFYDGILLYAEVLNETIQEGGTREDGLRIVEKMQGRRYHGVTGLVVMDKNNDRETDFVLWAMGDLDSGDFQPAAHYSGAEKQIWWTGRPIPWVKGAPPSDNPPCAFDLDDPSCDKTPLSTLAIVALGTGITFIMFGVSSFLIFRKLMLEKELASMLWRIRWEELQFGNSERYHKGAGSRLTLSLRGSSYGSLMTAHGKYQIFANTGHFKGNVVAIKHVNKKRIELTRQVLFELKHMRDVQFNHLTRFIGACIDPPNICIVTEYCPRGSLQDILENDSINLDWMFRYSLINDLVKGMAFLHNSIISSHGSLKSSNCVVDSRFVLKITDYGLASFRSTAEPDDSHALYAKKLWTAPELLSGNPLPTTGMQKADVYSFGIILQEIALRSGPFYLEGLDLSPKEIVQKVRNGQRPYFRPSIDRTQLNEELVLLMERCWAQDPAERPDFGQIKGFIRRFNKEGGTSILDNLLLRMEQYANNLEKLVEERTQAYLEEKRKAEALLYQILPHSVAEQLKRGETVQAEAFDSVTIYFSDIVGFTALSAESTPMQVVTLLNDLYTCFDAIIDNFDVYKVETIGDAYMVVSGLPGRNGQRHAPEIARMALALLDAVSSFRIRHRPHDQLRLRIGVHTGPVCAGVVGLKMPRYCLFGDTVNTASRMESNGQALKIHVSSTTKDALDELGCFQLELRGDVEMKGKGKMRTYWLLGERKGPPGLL
Assay: Natriuretic polypeptide receptor (hNpr2) antagonism - Pilot subtype selectivity assay (AID 1347050; calls by dose curve; also: % is scaled to controls: 0 for no effect and ±100 for the full control effect)
Conditions: NPR2-expressing cells, cGMP antagonist-mode read-out; series mostly up to 38.3 µM; activity change, negative = inhibition: at the top concentration
In short: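 cGMP-sensor HEK293/hNpr2 cells; 2% GloSensor reagent 2 h RT; compounds 30 min; baseline luminescence read; 1 nM hNppC agonist 20 min RT; final luminescence read by CCD camera. Antagonism = reduced post-agonist signal.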

SMILES | activity change, negative = inhibition
O=c1[nH]c(=O)n([C@H]2C[C@@H](O)[C@@H](CO)O2)cc1C=CBr | 8.26% (inactive)
COc1ccc2cc([S+]([O-])Cc3ncc(C)c(OC)c3C)nc2c1 | -2.09% (inactive)
CN[C@H](CC(C)C)C(=O)N[C@H]1C(=O)N[C@@H](CC(N)=O)C(=O)N[C@@H]2C(=O)N[C@H]3C(=O)N[C@H](C(=O)N[C@H](C(=O)O)c4cc(O)cc(O)c4-c4cc3ccc4O)[C@H](O)c3ccc(c(Cl)c3)Oc3cc2cc(c3O[C@@H]2O[C@H](CO)[C@@H](O)[C@H](O)[C@@H]2O[C@H]2C[C@](C)(N)[C@H](O)[C@H](C)O2)Oc2ccc(cc2Cl)[C@H]1O | -1.11% (inactive)

System: not listed separately
Assay: NS1 protein of Zika virus - qHTS assay to identify small molecule inhibitors in human HEK 293 cells (AID 1347053); also: nearly all actives have a fitted effect of over 55% in size; also: potency is read from the fitted curve at half-maximal effect;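 as to activity change, negative = inhibition: plate controls were infected untreated cells for no effect and uninfected cells for full effect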
Conditions: HEK293 ZIKV MR766 infection, NS1 TR-FRET, 24 h; series mostly up to 46.1 µM; activity change, negative = inhibition: at the top concentration
In short: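 HEK 293 cells, seeded 20 h at 37 C, were pretreated with compound 1 h, then infected with ZIKV MR766 (MOI = 0.5) for 24 h. NS1 was read by TR-FRET with two anti-NS1 antibodies, normalized to uninfected and infected wells.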

SMILES | activity change, negative = inhibition | Potency
CC(=O)C1=C(O)C=C2Oc3c(C(C)=O)c(O)c(C)c(O)c3C2(C)C1=O (stereo not given) | -2.25% (inactive) | –
CCCCCCCCCCCCCCCC(=O)OC[C@@H](NC(=O)C(Cl)Cl)[C@H](O)c1ccc([N+](=O)[O-])cc1 | -0.72% (inactive) | –
N#CC(=Cc1ccc(O)c(O)c1)C(=O)NCc1ccccc1 | -9.22% (inactive) | –
O=C(O)c1ccc(Nc2ncc3c(n2)-c2ccc(Cl)cc2C(c2c(F)cccc2F)=NC3)cc1 | 0.693% (inactive) | –
O=c1[nH]c(=O)n([C@H]2C[C@@H](O)[C@@H](CO)O2)cc1C=CBr | -1.82% (inactive) | –
CC(=O)O[C@]1(C(C)=O)CC[C@H]2[C@@H]3C=C(C)C4=CC(=O)CC[C@]4(C)[C@@H]3CC[C@@]21C | -17% (inactive) | –
CC1(C)[C@H](O[C@H]2O[C@H](C(=O)O)[C@@H](O)[C@H](O)[C@H]2O[C@@H]2O[C@H](C(=O)O)[C@@H](O)[C@H](O)[C@H]2O)CC[C@@]2(C)[C@H]1CC[C@]1(C)[C@H]2C(=O)C=C2[C@H]3C[C@@](C)(C(=O)O)CC[C@]3(C)CC[C@]21C | 0.78% (inactive) | –
FC(F)c1nc2ccccc2n1-c1nc(N2CCOCC2)nc(N2CCOCC2)n1 | – | 1.87 µM (active)
CC(C)(C)c1nc2c3cc[nH]c(=O)c3c3cc(F)ccc3c2[nH]1 | 11.6% (inactive) | –
C=Cc1c(C)c2cc3nc(cc4[nH]c(cc5nc(cc1[nH]2)C(C)=C5CCC(=O)O)c(CCC(=O)OC)c4C)[C@@]1(C)C3=CC=C(C(=O)OC)[C@H]1C(=O)OC | -4.51% (inactive) | –
CCc1ccc(C(=O)Nc2cc(CN3CCN(C)CC3)cc(C(F)(F)F)c2)cc1C#Cc1cnc2ccnn2c1 | – | 13.2 µM (active)
CCNC(=O)Nc1ccc(-c2nc3c(c(N4CCOC[C@H]4C)n2)CCN(C2COC2)C3)cc1 | 3.75% (inactive) | –
COC(=O)[C@@H]1CC2=CC(=O)CC[C@]2(C)[C@@]23O[C@@H]2C[C@@]2(C)[C@H](CC[C@@]24CCC(=O)O4)[C@@H]13 | -4.56% (inactive) | –
C[N+]1(C)[C@@H]2C[C@@H](OC(=O)C(O)(c3cccs3)c3cccs3)C[C@H]1[C@@H]1O[C@@H]12 | -2.64% (inactive) | –
CC(=O)O[C@H]1C[C@@H]2CC[C@H]3[C@H]4C[C@H]([N+]5(C)CCCCC5)[C@@H](OC(C)=O)[C@@]4(C)CC[C@@H]3[C@@]2(C)C[C@H]1[N+]1(C)CCCCC1 | 14.6% (inactive) | –
CN[C@H](CC(C)C)C(=O)N[C@H]1C(=O)N[C@@H](CC(N)=O)C(=O)N[C@@H]2C(=O)N[C@H]3C(=O)N[C@H](C(=O)N[C@H](C(=O)O)c4cc(O)cc(O)c4-c4cc3ccc4O)[C@H](O)c3ccc(c(Cl)c3)Oc3cc2cc(c3O[C@@H]2O[C@H](CO)[C@@H](O)[C@H](O)[C@@H]2O[C@H]2C[C@](C)(N)[C@H](O)[C@H](C)O2)Oc2ccc(cc2Cl)[C@H]1O | 0.43% (inactive) | –
